Source: PubChem (National Center for Advancing Translational Sciences (NCATS))
DT40 TDP1 no CPT – qHTS for Inhibitors of human tyrosyl-DNA phosphodiesterase 1 (TDP1): qHTS in cells in absence of CPT. DT40 Tdp1-/- hTDP1 cells, no CPT, ATP luminescence, 48 h. Potency, µM (top dose mostly 46.2 µM), for inactives: at the highest dose activity change, negative = growth inhibition, hits mostly inhibitors. actives 15% (n = 420,000); also: nearly all actives have a fitted effect of over 55% in size
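Stably hTDP1-transfected Tdp1-null chicken DT40 cells were treated with library compounds minus camptothecin and grown for at least 48 hr at 37 °C, after which cellular ATP was quantified by luminescence.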
DT40 TDP1 CPT – DT40-hTDP1 cell growth loss with CPT | chicken DT40 Tdp1-/-;hTDP1 cells + 20 nM CPT, ATP luminescence, 48 h | Potency, µM (doses to about 46.2 µM), without a hit: at the top dose activity change, negative = growth inhibition, most hits filed as inhibitors | actives 12% (n = 420,000) | AID 686979; also: nearly all actives have a fitted effect of over 55% in size
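Chicken DT40 Tdp1-/- cells stably complemented with human TDP1 were seeded at 400 cells/well in medium containing 20 nM camptothecin, exposed to pin-transferred compounds, and grown at 37 °C for at least 48 hr. Viability was read as ATP luminescence.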
HT1080NT lethal – kills 2HG-producing HT-1080-NT fibrosarcoma cells; HT-1080-NT fibrosarcoma viability, CellTiter-Glo ATP luminescence, 48 h; Potency, µM (highest dose often 46.1 µM), without a hit: at the highest dose activity, negative = less viability, actives largely listed as cytotoxic; actives 1.6% (n = 360,000);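 also: NT is the 2HG producing partner of a matched IDH1 knockdown line; 0% = DMSO-treated cells and -100% = media-only wells without cells; nearly all actives have a fitted effect of over 55% in size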
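A 48-hour cytotoxicity screen used HT-1080-NT cells plated 2 hours before compound delivery. ATP-based CellTiter-Glo luminescence measured viability, normalized to DMSO and no-cell controls.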
HT1080 IDH1KD tx – toxicity to HT-1080 IDH1 knockdown cells (counter line). HT-1080 IDH1 knockdown viability, ATP luminescence, 48 h. Potency, µM (top dose mostly 46.1 µM), for inactives: at the highest dose activity, negative = toxicity, actives largely listed as cytotoxic. actives 2% (n = 360,000). AID 686971;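 also: 0% = DMSO wells and -100% = cell-free medium wells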
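% activity derives from luminescence (CellTiter-Glo), normalised to DMSO and no-cell wells. HT-1080-IDH1KD cells, 750/well, had 48 h compound exposure at 37 °C.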
KB-3-1 cytotox – kills parental KB-3-1 adenocarcinoma cells; KB-3-1 viability, CellTiter-Glo ATP luminescence, 72 h; Potency, µM (titrated, usually from 46.1 µM), hits mostly cytotoxic; actives 1.4% (n = 400,000); AID 1347075; also: nearly all actives have a fitted effect of over 60% in size
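KB-3-1 cells, DMEM (no phenol red) + 10% FBS; compound by pin transfer, 72 h, 37 °C. Readout: CellTiter-Glo luminescence after 10 min. Data normalized, curve-fitted.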
KB-V1 MDR tox – KB-V1 MDR subline cytotoxicity; Potency, µM (highest dose often 46.1 µM), actives largely listed as cytotoxic; actives 3.4% (n = 400,000); KB-V1 MDR cells viability, CellTiter-Glo, 72 h; AID 1347076; also: nearly all actives have a fitted effect of over 60% in size
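Following 72 h at 37 degrees C with compound, KB-V1 cell viability was read by CellTiter-Glo luminescence, medium being phenol-red-free DMEM plus 10% FBS; concentration-response parameters came from normalized, curve-fitted qHTS data.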
* = called active by the depositor; i = inactive; ? = inconclusive; . = no result given; ! = not confirmed by another sample. In the library only some 19% were active in any assay of this set; here they are far more common. Calls follow the shape of the dose curve; as a rule, active = well fitted curve in the direction sought with a large enough effect; inconclusive = small, poorly fitted or top-dose-only effect, or another doubt; inactive = no such curve, though single readings can be large; an effect the other way counts as inactive or inconclusive. Unless noted, % is scaled to controls: 0 for no effect and ±100 for the full control effect; potency is read from the fitted curve at half-maximal effect.

SMILES | DT40 TDP1 no CPT | DT40 TDP1 CPT | HT1080NT lethal | HT1080 IDH1KD tx | KB-3-1 cytotox | KB-V1 MDR tox
CCn1nc(C)c2c(-c3ccccc3)cc(=O)n(C(C)C(=O)NCCC(C)C)c21 (stereo not drawn) | ? | 18µM* | . | . | i | i
CCc1nc2c(OCc3cccc(OC)c3)cccn2c1N(C)C(=O)c1ccc(OC)cc1 | 16µM* | ? | 5% | -1% | i | i
Cc1nc2c(-c3ccccc3)c(C)nn2c(C)c1CCC(=O)NCc1ccc(Cl)cc1 | ? | ? | . | . | i | i
Cc1ccc2c(c1)c1c(c(=O)n(Cc3ccccc3)c(=O)n1CC(=O)Nc1ccccc1F)n2C | ? | -5% | . | . | i | i
CC(C)(C)OC(=O)[C@H](Cc1ccccc1)NC(=O)c1nc[nH]c1C(=O)NC1CCN(C(=O)OC(C)(C)C)CC1 | 16µM* | 23µM* | ? | ? | ? | ?
CC(C)n1nc(C(=O)Nc2nc3ccc(S(C)(=O)=O)cc3s2)c2ccccc2c1=O | -14% | -14% | -3% | -6% | i | i
Cc1nc(NC(C)C)c2oc3ccccc3c2n1 | 13µM* | ? | -10% | 0% | i | i
O=C(Nc1cccc2ccccc12)c1ccco1 | -8% | -22% | 28% | 21% | i | i
CC(C)C[C@H]1CN=C(Nc2ccccc2)N1CC1CCC(C)CC1 (stereo partly drawn) | 18µM* | ? | -24% | -25% | i | i
NC(Cc1ccc(Cl)cc1)c1csc(NC(=O)NCC2CCCCC2)n1 (stereo not drawn) | 8.2µM* | 10µM* | 16µM* | 16µM* | ? | 16µM*
C=C(C(=O)c1ccccc1)C(NC(C)(C)C)c1ccccc1 (stereo not drawn) | 2.3µM* | 2.1µM* | 6.5µM* | 5.8µM* | 3.7µM* | ?
COc1ccc(Oc2nc(C)cc(C)c2S(=O)(=O)c2ccc(C)cc2)cc1 | -8% | -19% | 7% | -13% | i | 21µM*
CC(C(=O)NCCCn1ccnc1)(c1ccccc1)c1ccccc1 | 18µM* | 15µM* | 1% | -3% | i | i
Clc1cccc(C2=NC(c3cccs3)=Nc3ccc(Br)cc3N2)c1 | 15µM* | 16µM* | . | . | i | i
CCOc1ccc(NC(=O)Cn2cc(C(C)=O)c3ccccc32)cc1 | ? | ? | 11% | -1% | i | i
Cc1nc2ccccc2c(=O)n1/N=C/c1ccc(O)c(O)c1O | ? | ? | -1% | -1% | i | i
CCOC(=O)C1CCN(C(=O)Cn2c(=O)c3cccn3c3cccnc32)CC1 | ? | -19% | 5% | 3% | i | i
CCOC(=O)C1(CCCc2ccccc2)CCN(Cc2nccn2CC)CC1 | ? | ? | ? | ? | i | ?
O=c1[nH]cnc2c1ncn2C1OC(CO)C(O)C1O (stereo not drawn) | 0.82µM*! | 0.58µM*! | 0% | 3% | i | i
C/C(=N/NC(=O)CNC(=O)c1ccccn1)c1cccc([N+](=O)[O-])c1 | ? | 3% | 5% | 0% | i | ?
COc1ccc(N2CCC(CNC(=O)Nc3ccccc3)C2)cc1 (stereo not drawn) | ? | -8% | 1% | 8% | i | 16µM*
CCN(CC)S(=O)(=O)c1ccc(C(=O)/C=C/c2ccc(-c3ccc([N+](=O)[O-])cc3)o2)cc1 | 6.5µM* | ? | 12% | 14% | i | i
COCCCN1C(=O)c2ccc(C(=O)OCC(=O)N(CCC#N)c3cc(C)cc(C)c3)cc2C1=O | -6% | 12% | 5% | 5% | i | i
COc1ccccc1C(=O)NCCC(=O)NC1CCCCCC1 | -28% | 10% | 3% | 4% | i | i
COc1cc(C)nc(Oc2ccc(OCCOc3ccccc3)nn2)n1 | 17% | -1% | 8% | 13% | i | i
SMILES | DT40 TDP1 no CPT | DT40 TDP1 CPT | HT1080NT lethal | HT1080 IDH1KD tx | KB-3-1 cytotox | KB-V1 MDR tox
C[C@H](NC(=O)[C@@H]1CCCN1C(=O)[C@@H]1CCCN1)c1ccccc1 | -9% | 1% | 2% | 0% | i | i
Cc1cccc(N(C)c2ccc3cc(S(=O)(=O)N4CCCC4)ccc3n2)c1 | 16µM* | 16µM*! | -10% | -9% | i | ?
CCOC(=O)[C@@H]1[C@H]2COc3ccc(Br)cc3[C@H]2N2C(=O)N(c3ccc(C(F)(F)F)cc3)C(=O)[C@]12C | 12µM* | ? | 1% | -1% | i | i
CCC(C)NC(=O)CSc1ccc(NC(C)=O)cc1 (stereo not drawn) | 0% | -10% | 6% | 4% | i | i
Cc1ccccc1OCC(O)Cn1c(N2CCCCC2)nc2c1c(=O)[nH]c(=O)n2C (stereo not drawn) | 8.2µM* | ? | 2% | -3% | i | i
Cc1ccc(C)c(NC(=O)C(NS(=O)(=O)c2ccc3c(c2)CCC(=O)N3)c2ccccc2)c1 (stereo not drawn) | -16% | ? | . | . | i | i
CC(C)[C@H](NC(=O)c1ccccc1)C(=O)OCC(=O)c1ccc(S(=O)(=O)N2CCCCC2)cc1 | -25% | ? | 2% | 0% | i | 21µM*
CC(=O)/C(=N\Nc1ccc(Cl)cc1)Sc1nnc(-c2ccccc2)n1-c1ccccc1 | ? | ? | ? | -3% | i | ?
O=C(COC(=O)c1cnccn1)c1ccc([N+](=O)[O-])cc1 | ? | 23µM* | -1% | -1% | i | i
Cc1noc(-c2ccc(-c3noc(-c4cccc(F)c4)n3)cc2)n1 | 4% | -13% | . | . | i | i
CC(=O)c1cccc(NC(=O)CCn2c(=O)oc3ccccc32)c1 | -6% | -5% | -14% | 10% | i | ?
Cc1ccc(S(=O)(=O)N2CCN(c3nc(-c4cncs4)nc4ccccc34)CC2)cc1 | 7.1µM* | 10µM* | 6% | 2% | . | .
CN(Cc1cccc(F)c1)C(=O)CSc1nnc(C2CC2)n1C1CC1 | 3% | 9% | 1% | 9% | i | i
CC(C)N(Cc1ccccc1)S(=O)(=O)c1ccc(F)cc1 | 9.2µM* | ? | -6% | -18% | i | i
Fc1ccc(NCc2cccn2-c2nnc(N3CCOCC3)s2)cc1 | -27% | -18% | . | . | i | ?
O=C1NC(=O)/C(=C/c2ccc(-c3cccc([N+](=O)[O-])c3)o2)S1 | ? | 16µM* | -6% | -7% | i | ?
